Rows were chosen to be rich in hits. Some 2.7% of all compounds tested hit in one or more screens of this group.
KDM5B inhibitor = inhibitors of human KDM5B histone demethylase; Q9UGL1; KDM5B demethylase, FDH-coupled NADH fluorescence (FDH is formaldehyde dehydrogenase); Potency, µM (doses to about 57.7 µM), actives largely listed as inhibitors; 220,000 compounds, 2.6% hits; active = well fitted inhibition curve with a large enough effect; inconclusive = small, poorly fitted or top-dose-only effect; inactive = no such curve, though single readings can be large or run the other way; also: potency is read from the fitted curve at half-maximal effect; 0% is about no effect; nearly all actives have a fitted effect of over 70% in size
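qHTS format, multiple compound concentrations. Buffer 50 mM HEPES pH 7.5/0.01% Tween-20; 200 nM KDM5BΔAP final; 10 min compound preincubation; substrate-mix levels 12.5 µM peptide, 25 µM α-KG, 0.25 mM NAD⁺; 30 min RT; ΔRFU.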
IP6K1 inh = inhibitors of human IP6K1; activity change, % (series mostly up to about 58 µM); 140,000 compounds, 0.81% hits; AID 1645851; IP6K1 kinase, ADP-Glo luminescence, 2 h; hits give low values; Q92551; in the data active = activity change below about -25%; also: % is scaled to controls: 0 for no effect and ±100 for the full control effect
Target sequence (Q92551 whole entry, looked up): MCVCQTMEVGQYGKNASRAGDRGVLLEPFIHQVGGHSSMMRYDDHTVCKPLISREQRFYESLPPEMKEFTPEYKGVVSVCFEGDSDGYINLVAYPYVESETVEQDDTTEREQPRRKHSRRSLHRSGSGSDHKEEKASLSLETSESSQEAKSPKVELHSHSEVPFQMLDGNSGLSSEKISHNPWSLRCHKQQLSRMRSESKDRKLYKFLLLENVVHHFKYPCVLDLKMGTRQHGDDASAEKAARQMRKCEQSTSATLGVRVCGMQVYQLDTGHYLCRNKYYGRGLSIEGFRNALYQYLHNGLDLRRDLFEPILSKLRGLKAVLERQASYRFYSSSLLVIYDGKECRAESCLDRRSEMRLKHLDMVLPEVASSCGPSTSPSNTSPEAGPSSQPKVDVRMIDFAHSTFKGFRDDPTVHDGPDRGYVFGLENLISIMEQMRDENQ
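ADP-Glo luminescence measures ADP made by human IP6K1 during a 2 h RT reaction with ATP/IP6 (mix at 1.3 mM/130 uM); top library doses 57.5 and 19.1 uM final.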
* marks the source's active call; other numbers are inactive results; i = inactive; ? = inconclusive; . = no result shown.

SMILES	KDM5B inhibitor	IP6K1 inh
Cc1cc(C(=O)N[C@@H]2CN(c3ccncn3)C[C@H]2CN(C)C)no1	i	23
CCn1ccc(C(=O)N2CCC3(CC2)c2[nH]c4ccccc4c2CCN3C)n1	28µM*	-4
CN1CCCCCC(O)c2cc(C(=O)N3CCN(Cc4ccccc4)CC3)ccc21 (stereo not given)	i	3
CC(C)NC(=O)c1cc(-c2ccc(S(C)(=O)=O)cc2)c2cnn(C)c2n1	89µM*	-8
CNC(=O)Cn1nc(C(=O)N2CCC3(CC2)[C@H](O)C[C@@H]3O)cc1C	i	9
COc1cccc(-c2ccnc3nc(CCc4ccccc4)nn23)c1	20µM*	6
CC(NC(=O)c1cc(-c2ccc(Br)cc2)n[nH]1)c1ccc(F)cc1 (stereo not given)	i	.
Cc1noc(C)c1-c1cc2cc(CO)oc2c(-c2ccc([S+](C)(=O)[O-])cc2)n1	35µM*	6
CN(CC(=O)Nc1cccc(F)c1)Cc1cc(Cl)cc2c1OCOC2	i	.
CCc1noc(-c2cccn3c(CNC(=O)CCC4CCCC4)nnc23)n1	28µM*	-5
CC(Nc1ccc([N+](=O)[O-])cn1)c1ccc(Cl)cc1 (stereo not given)	i	.
CC(C)c1nc2ccccc2n1CC(=O)N1CC[C@](C)(O)[C@@H](O)C1	i	5
Cc1ccc(NC(=O)c2ccc(C(C)(C)C)cc2)c(C(=O)c2ccccc2)c1	i	.
CCc1nc(C)cc(-c2cc(OC)c(OC)c(OC)c2)n1	25µM*	34
COC(=O)[C@@H]1Cc2c([nH]c3ccccc23)[C@H]2C[C@@H](NCCNC(C)=O)C[C@@H](c3ccc(C)cc3)N21	28µM*	-11
COc1cccc(CNC(=O)N[C@@H]2CN(c3ncccn3)C[C@H]2CN(C)C)c1	28µM*	24
Cc1cc(NC(=O)[C@@H]2CCCN2S(=O)(=O)c2ccc3c(c2)OCO3)no1	i	.
COc1ccccc1-c1ccc(CN2CCCCC2C(=O)NCc2ccccc2)cc1 (stereo not given)	.	11
COc1ccc(-c2cc(N3CCC(NC(=O)COc4ccccc4C)CC3)n[nH]2)cc1	16µM*	18
CN1CCC(NC(=O)c2cc(Cl)cc(Cl)c2)CC1	i	.
Cc1ccc(C(=O)N2CCc3c(nc4cc(-c5ccccc5)[nH]n4c3=O)C2)cn1	25µM*	22
O=C(c1cccs1)N1CCOc2ccc(N3CCCC3)cc2C1	.	-2
Cc1nn(CC(=O)NCCCN2CCCCC2)c(=O)c2nc(-c3ccccc3)sc12	32µM*	3
CCN(C(=O)CC1COc2ccc(C(=O)N(C)C)cc2N1C)C1CC1 (stereo not given)	i	-6
CCOc1ccc(C2Cn3nnc(-c4nc(-c5cccc(C)c5)no4)c3CO2)cc1 (stereo not given)	20µM*	-14
SMILES	KDM5B inhibitor	IP6K1 inh
COc1ccc(OC)c(-c2cnc3[nH]cc(CC(N)=O)c3c2)c1	i	-22
COC[C@@H]1CN(c2ncccn2)C[C@H]1C(=O)O	16µM*	1
Cn1nc(-c2nncn2CC2CC2)c2c1CCN(C(=O)C1CC1)C2	i	-3
CC(=O)N1CCN(c2ccnc(-c3nnc(C)n3-c3ccccc3)c2)CC1	35µM*	6
CCCn1nc(C(=O)Nc2ccc(C)cn2)c2ccccc2c1=O	i	.
Cc1ccccc1Cn1cc(-c2ccncc2)cc1C(=O)NC(C)c1ccccn1 (stereo not given)	32µM*	2
CCCNC(=O)c1cc2c(=O)[nH]c(-c3ccccc3)cn2n1	25µM*	9
COc1ccc(-c2nc(-c3nnn4c3COC(c3ccc(C)cc3)C4)no2)c(OC)c1 (stereo not given)	20µM*	2
O=C(NCc1ccncc1)c1nc(-c2cccnc2)c2cnccn12	?	-11
O=C(NC1CCN(c2nccc(Nc3ccccc3F)n2)CC1)c1ccc(C(F)(F)F)cc1	.	1
CCCN1CCc2[nH]cnc2C12CCN(C(=O)c1ccc(CC)s1)CC2	?	31
Cn1nc(-c2ccc(C(=O)N3CCCC3)cc2)c2ccccc2c1=O	i	.
COCCNC(=O)N1CCc2c(sc3ncnc(N(C)C)c23)C1	?	5
CN(C)C(=O)c1ccc(I)cc1	i	.
CC(C)CNC(=O)C(C)Oc1ccc(C#N)cc1 (stereo not given)	i	.
COc1cccc(C(=O)N2CCC(N3C(=O)c4c(c(C)nn4-c4ccccc4)C3C(C)C)CC2)c1 (stereo not given)	.	15
COc1ccc(C(=O)Nc2nc(-c3nnn(-c4ccccc4Br)c3C)ns2)cc1	i	.
CC(=O)NC1(C)CCN(Cc2ccc(-c3ccc4c(ccn4C)c3)cc2)C1 (stereo not given)	?	13
Cc1cccc(N2CCN(C(=O)C3CCN(C(=O)C4CC4)CC3)CC2)n1	22µM*	12
COc1ccc(CN2CCn3c(nn(-c4cccc(Cl)c4)c3=O)C2)cc1	?	7
CNC(=O)c1cc(-c2ccc(OC)nc2)cc2c1OCCN2Cc1cccnc1	28µM*	-21
COc1ccc(C(=O)NCc2nnc3c(-c4nc(C5CC5)no4)cccn23)c(C)c1	i	12
COCCN1CCOc2nc(-c3ccc(Oc4ccccc4)cc3)ncc2C1=O	?	-2
CCCCCNC(=O)c1cc(-c2ccccc2C(F)(F)F)nc2c1cnn2C	.	3
Cc1cc(C)cc(Nc2c3c(nc4ccccc24)CCC3)c1	i	.
SMILES	KDM5B inhibitor	IP6K1 inh
CC(C)[C@@H]1CN(C(=O)c2nc3ccccc3[nH]c2=O)C[C@H]1NS(C)(=O)=O	?	6
CC1(C(=O)NCCCn2ccnc2)CCc2cnc(NCc3ccccc3)nc21 (stereo not given)	40µM*	2
COc1cccc(Nc2ccc3c(n2)C(C)(C(=O)NC2CCC(O)CC2)CN(C)C3)c1 (stereo not given)	?	-4
CC(C)c1noc(-c2cccn3c(CNC(=O)COc4ccc(F)cc4)nnc23)n1	?	-2
COc1ccc(NC(=O)C2CC(=O)N(c3n[nH]c4cccc(F)c34)C2)cc1 (stereo not given)	25µM*	7
COc1cc(-c2ccnc3nc(C(C)C)nn23)cc(OC)c1OC	?	-5
Cc1ccc(C(CNC(=O)c2cccs2)N2CCC(C)CC2)o1 (stereo not given)	i	.
Fc1ccc(CNC(=S)NCCc2cccc(Cl)c2)cc1	i	.
O=C(NCc1ccccc1)c1ccccc1OC1CN(Cc2cccnc2Cl)C1	.	-10
CN(C)C[C@@H]1CN(c2ncccn2)C[C@H]1NC(=O)c1ccc(Cl)cc1	28µM*	21
CC(C)(C)c1[nH]c2ccc(-c3ccccc3)cc2c1C=O	i	.
O=C(CS(=O)(=O)Cc1ccccc1C(F)(F)F)Nc1ccc(F)cc1F	i	.
CCc1nc(CN2C(=O)COc3ccc(S(=O)(=O)NC4CCCCCCC4)cc32)no1	i	.
O=C1NCCCC[C@@H]1Nc1ccc(-c2nc(COc3ccccc3)no2)cn1	28µM*	3
FC(F)(F)c1ccnc(N2CC[C@H](c3nnc(-c4ccncc4)o3)C2)n1	?	-5

Screening results from PubChem.
